Experimental data reported in PubChem BioAssay (Tox21).
Results filed as inconclusive are left out. Calls of active or inactive are those of the source. Unless noted, calls follow the shape of the full dose curve.

Tests used:
[1] = Nuclear factor erythroid 2-related factor 2/antioxidant responsive element (Nrf2/ARE) small molecule agonists: qHTS cell viability counter screen in human keratinocytes (AID 1919968; active = well fitted curve in the direction sought with a large enough effect in the repeat runs; an effect the other way counts as inactive or inconclusive; also: nearly all actives have a fitted effect of over 55% in size; also: potency is read from the fitted curve at half-maximal effect)
In short: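 Fluorescence read-out from CellTiter-Fluor after 1 h at 37 C. Wells held HaCaT-derived ARE-luciferase reporter cells (1,500/well) treated 23 h with DMSO-dissolved compounds. Run in the same wells as the luciferase agonist read.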

[2] = molecular target: Gonadotropin-releasing hormone receptor (Homo sapiens) (UniProt P30968); test: Human gonadotropin-releasing hormone receptor (GnRHR) small molecule agonists, calcium flux assay in GnRHR-HEK293 cells (AID 1920063); also: nearly all actives have a fitted effect of over 35% in size
Chain of Gonadotropin-releasing hormone receptor (Homo sapiens) (P30968 whole entry, looked up): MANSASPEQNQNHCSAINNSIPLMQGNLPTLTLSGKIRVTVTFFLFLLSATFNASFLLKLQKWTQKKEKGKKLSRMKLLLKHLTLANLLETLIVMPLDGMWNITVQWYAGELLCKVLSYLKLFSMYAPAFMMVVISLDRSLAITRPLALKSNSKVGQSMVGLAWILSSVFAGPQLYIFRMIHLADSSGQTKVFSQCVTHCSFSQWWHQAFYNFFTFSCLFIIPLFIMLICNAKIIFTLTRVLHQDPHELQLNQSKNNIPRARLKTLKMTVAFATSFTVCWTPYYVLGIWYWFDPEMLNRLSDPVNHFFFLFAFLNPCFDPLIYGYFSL
In short: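 Calcium-dye fluorescence, Ex/Em=480/540, recorded every 1 sec over 3 min after compound addition to GnRHR-HEK293 cells. Cells had been seeded 18 hours earlier and dye-loaded for 1 hour at 37 C. Fifteen concentrations, triplicates.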

[3] = molecular target: KiSS-1 receptor (Homo sapiens) (UniProt Q969F8); test: Human kisspeptin (KISS1R) small molecule agonists, calcium flux assay in KISS1R-HEK293 cells (AID 1920064; active = well fitted curve in the direction sought with a large enough effect in the repeat runs; an effect the other way counts as inactive or inconclusive)
Chain of KiSS-1 receptor (Homo sapiens) (Q969F8 whole entry, looked up): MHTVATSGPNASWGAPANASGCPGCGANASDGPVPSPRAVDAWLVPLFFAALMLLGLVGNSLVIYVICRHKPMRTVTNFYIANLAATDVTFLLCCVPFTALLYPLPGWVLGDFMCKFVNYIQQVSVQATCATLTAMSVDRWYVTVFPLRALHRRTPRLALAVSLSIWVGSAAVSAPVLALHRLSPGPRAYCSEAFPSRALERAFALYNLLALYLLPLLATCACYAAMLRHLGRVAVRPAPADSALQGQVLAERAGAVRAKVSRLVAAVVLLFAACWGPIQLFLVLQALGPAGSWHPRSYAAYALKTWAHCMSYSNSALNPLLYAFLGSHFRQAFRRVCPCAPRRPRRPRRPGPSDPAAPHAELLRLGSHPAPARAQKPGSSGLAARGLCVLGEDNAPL
In short: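 Calcium flux read-out: kinetic fluorescence at Ex/Em=480/540, 1 s intervals over 3 min, after pin-tool compound addition to dye-loaded KISS1R-HEK293 cells. Fifteen concentrations, triplicates.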

[4] = G protein-coupled receptor (GPCR) small molecule agonists, calcium flux assay: HEK293 wild type cell line counter screen (AID 1920065)
In short: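 Agonist mode; 18 h seeding at 37 C, 1 h dye load at 37 C; compounds pinned from DMSO, ATP as positive control; kinetic fluorescence 480/540 nm, 3 min, 1 s reads; 15 concentrations, triplicate.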

[5] = p53 small molecule agonists, cell-based qHTS assay with human liver microsomes (AID 1963577)
In short: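 p53RE-bla reporter cells were pre-incubated 5 h at 37 C, then treated with compounds plus human liver microsomes (0.5 mg/mL final) and NADPH (0.5 mg/mL final) for 16 h at 37 C. Beta-lactamase activity was read by LiveBLAzer fluorescence after 2 h at room temperature.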

[6] = p53 small molecule agonists, cell-based qHTS assay with rat liver microsomes (AID 1963578)
In short: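 p53RE-bla cells were exposed to compounds together with rat liver microsomes (0.5 mg/mL final) and NADPH (0.5 mg/mL final) for 16 h at 37 C, then read by LiveBLAzer beta-lactamase fluorescence after 2 h at room temperature.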

[7] = p53 small molecule agonists, cell-based qHTS assay with human liver microsomes: qHTS cell viability counter screen (AID 1963579); also: nearly all actives have a fitted effect of over 45% in size; also: potency is read from the fitted curve at half-maximal effect
In short: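 p53RE-bla cells (4,000/well) were pre-incubated 5 h at 37 C, then given compounds in DMSO plus human liver microsomes (0.5 mg/mL final) and NADPH (0.5 mg/mL final) for 16 h at 37 C. Viability was read by CellTiter-Glo luminescence.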

[8] = p53 small molecule agonists, cell-based qHTS assay with rat liver microsomes: qHTS cell viability counter screen (AID 1963580); also: nearly all actives have a fitted effect of over 45% in size
In short: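 Luminescent ATP readout (CellTiter-Glo, 30 min at room temperature) reports viability of p53RE-bla HCT-116 cells after 16 h at 37 C with test compounds under metabolic activation by rat liver microsomes and NADPH at 0.5 mg/mL final each.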

[9] = molecular target: 5-hydroxytryptamine receptor 2A (Homo sapiens) (UniProt P28223); test: 5-hydroxytryptamine receptor 2A (HTR2A) small molecule agonists, cell-based qHTS assay (AID 1963587); also: nearly all actives have a fitted effect of over 30% in size
Chain of 5-hydroxytryptamine receptor 2A (Homo sapiens) (P28223 whole entry, looked up): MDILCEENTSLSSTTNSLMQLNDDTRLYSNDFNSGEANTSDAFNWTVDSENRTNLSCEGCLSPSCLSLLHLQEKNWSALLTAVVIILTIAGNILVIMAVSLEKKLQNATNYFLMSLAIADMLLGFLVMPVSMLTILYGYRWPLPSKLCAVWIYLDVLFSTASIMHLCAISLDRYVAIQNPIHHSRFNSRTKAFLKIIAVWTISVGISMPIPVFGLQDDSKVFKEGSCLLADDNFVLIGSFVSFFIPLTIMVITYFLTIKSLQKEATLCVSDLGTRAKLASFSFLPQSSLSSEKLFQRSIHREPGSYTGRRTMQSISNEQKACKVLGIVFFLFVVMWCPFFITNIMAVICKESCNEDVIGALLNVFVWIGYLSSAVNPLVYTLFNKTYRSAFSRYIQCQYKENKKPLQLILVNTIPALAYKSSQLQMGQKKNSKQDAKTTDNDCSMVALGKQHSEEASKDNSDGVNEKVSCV
In short: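 HTR2A-CHO cells, plated 18 h at 37 C/5% CO2, dye-loaded 1 h at 37 C; compounds in DMSO added by pin tool (agonist mode). Intracellular calcium flux read as kinetic fluorescence on FDSS over 2 min at 1 s intervals.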

[10] = molecular target: Muscarinic acetylcholine receptor M1 (Homo sapiens) (UniProt P11229); test: Cholinergic receptor muscarinic 1 (CHRM1) small molecule antagonists, cell-based qHTS assay (AID 1963588); also: nearly all actives have a fitted effect of over 40% in size
Chain of Muscarinic acetylcholine receptor M1 (Homo sapiens) (P11229 whole entry, looked up): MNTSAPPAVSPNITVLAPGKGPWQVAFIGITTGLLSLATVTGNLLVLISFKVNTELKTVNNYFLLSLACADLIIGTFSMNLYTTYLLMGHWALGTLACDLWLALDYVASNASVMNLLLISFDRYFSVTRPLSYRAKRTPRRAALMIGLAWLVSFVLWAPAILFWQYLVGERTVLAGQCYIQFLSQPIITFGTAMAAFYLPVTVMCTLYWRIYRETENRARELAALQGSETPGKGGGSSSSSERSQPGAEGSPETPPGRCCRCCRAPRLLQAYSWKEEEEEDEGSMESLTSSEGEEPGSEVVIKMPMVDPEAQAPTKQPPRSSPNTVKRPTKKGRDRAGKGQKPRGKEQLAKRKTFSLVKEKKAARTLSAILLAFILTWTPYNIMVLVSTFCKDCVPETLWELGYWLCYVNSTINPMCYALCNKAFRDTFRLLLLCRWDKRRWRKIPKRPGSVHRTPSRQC
In short: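 Compounds were tested at 15 concentrations in three independent runs. Dye-loaded CHRM1-CHO cells were exposed 5 min at room temperature before stimulation by acetylcholine added at 50nM. Intracellular calcium was read kinetically on FDSS for 3 min.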

[11] = molecular target: Muscarinic acetylcholine receptor M1 (Homo sapiens) (UniProt P11229); test: Cholinergic receptor muscarinic 1 (CHRM1) small molecule agonists, cell-based qHTS assay (AID 1963589); also: nearly all actives have a fitted effect of over 35% in size
In short: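 Calcium flux read-out: kinetic fluorescence at 1 sec intervals after pin-tool compound addition to dye-loaded CHRM1-CHO cells (human M1). Agonist mode; 15 concentrations tested in triplicate independent runs.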

[12] = cAMP Responsive Elements (CRE) small molecule antagonists, cell-based qHTS assay (AID 1963591; active = well fitted inhibition curve with a large enough effect in the signal ratio in the repeat runs, not every such curve was filed as active; the % refers to the signal ratio; also: potency is read from the fitted curve at half-maximal effect)
In short: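 HEK293T CRE-bla; 18 h preincubation; compound pin-transfer; NKH477 0.25 uM final, 3 h, 37 C; LiveBLAzer FRET substrate 2 h RT.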

[13] = molecular target: Beta-2 adrenergic receptor (Homo sapiens) (UniProt P07550); test: Adrenergic beta2 receptor (ADRB2) small molecule antagonists, cell-based qHTS assay (AID 1963592); also: nearly all actives have a fitted effect of over 50% in size; also: potency is read from the fitted curve at half-maximal effect; as to activity change, negative = inhibition: series mostly up to about 92 µM
Chain of Beta-2 adrenergic receptor (Homo sapiens) (P07550 whole entry, looked up): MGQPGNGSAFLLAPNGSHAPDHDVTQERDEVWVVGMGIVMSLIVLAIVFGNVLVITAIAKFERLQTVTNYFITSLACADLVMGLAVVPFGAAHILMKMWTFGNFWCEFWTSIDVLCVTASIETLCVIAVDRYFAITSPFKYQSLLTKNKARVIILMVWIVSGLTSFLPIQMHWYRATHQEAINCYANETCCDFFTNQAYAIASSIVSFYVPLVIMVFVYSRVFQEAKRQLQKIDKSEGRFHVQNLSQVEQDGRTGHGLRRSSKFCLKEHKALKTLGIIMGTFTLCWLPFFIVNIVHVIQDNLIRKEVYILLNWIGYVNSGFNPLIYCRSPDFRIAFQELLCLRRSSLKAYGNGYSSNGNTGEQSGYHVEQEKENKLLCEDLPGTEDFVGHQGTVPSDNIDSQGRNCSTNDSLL
In short: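 Assay format: CHO-ADRB2 cells, 18-20hr seeding at 37C/5% CO2, then compound plus 1nM isoproterenol agonist mix for 0.5hr RT. Homogeneous time-resolved fluorescence cAMP detection after 1hr, expressed as 665/615 nm ratio.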

[14] = molecular target: D(2) dopamine receptor (Homo sapiens) (UniProt P14416); test: Dopamine D2 receptor (DRD2) small molecule agonists, cell-based qHTS assay (AID 1963594); also: nearly all actives have a fitted effect of over 35% in size; also: potency is read from the fitted curve at half-maximal effect
Chain of D(2) dopamine receptor (Homo sapiens) (P14416 whole entry, looked up): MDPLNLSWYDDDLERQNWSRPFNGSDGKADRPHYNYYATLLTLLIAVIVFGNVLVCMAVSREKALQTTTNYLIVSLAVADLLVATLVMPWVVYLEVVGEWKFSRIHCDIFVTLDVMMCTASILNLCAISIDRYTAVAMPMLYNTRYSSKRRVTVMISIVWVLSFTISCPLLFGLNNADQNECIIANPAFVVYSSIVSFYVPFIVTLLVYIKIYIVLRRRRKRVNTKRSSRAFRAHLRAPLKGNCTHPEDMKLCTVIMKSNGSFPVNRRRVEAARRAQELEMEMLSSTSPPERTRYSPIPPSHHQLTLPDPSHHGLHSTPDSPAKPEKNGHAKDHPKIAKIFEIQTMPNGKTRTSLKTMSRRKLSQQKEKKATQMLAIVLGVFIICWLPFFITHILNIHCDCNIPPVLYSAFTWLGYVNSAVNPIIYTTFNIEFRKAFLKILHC
In short: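 HEK293 cells stably expressing DRD2 were cultured 24 h at 37 C, then given Ro20-1724 (0.1 mM final) and compounds for 10 min at room temperature. NKH477 (200nM) was then added for 30 min. cAMP was read by HTRF.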

[15] = molecular target: D(2) dopamine receptor (Homo sapiens) (UniProt P14416); test: Dopamine D2 receptor (DRD2) small molecule antagonists, cell-based qHTS assay (AID 1963595; active = well fitted inhibition curve with a large enough effect in the signal ratio in the repeat runs, with a control signal flat; the % refers to the signal ratio)
In short: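 Antagonist mode in DRD2-HEK293 cells: after compound addition with 0.1 mM Ro20-1724, cells received quinpirole (12 nM) and NKH477 (200 nM) for 30 min at room temperature; HTRF cAMP read after 1 h detection.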

[16] = p53 small molecule agonists, cell-based qHTS assay (AID 1963582; active = well fitted activation curve with a large enough effect in the signal ratio in the repeat runs, not every such curve was filed as active; the % refers to the signal ratio)
In short: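 Fluorescence intensity read-out of a beta-lactamase reporter under a p53 response element. Cells were exposed to DMSO-dissolved compounds for 16 h at 37 C, then developed with FRET substrate for 2 h at RT.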

[17] = molecular target: 5-hydroxytryptamine receptor 2A (Homo sapiens) (UniProt P28223); test: 5-hydroxytryptamine receptor 2A (HTR2A) small molecule antagonists, cell-based qHTS assay (AID 1963586); also: nearly all actives have a fitted effect of over 45% in size
In short: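 CHO cells stably expressing human HTR2A were plated for 18 h at 37 C, then loaded with calcium dye for 1 h. Compounds were preincubated 5 min at room temperature before DOI (4 nM solution) was added. Kinetic fluorescence was read for 3 min.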

[18] = molecular target: Beta-2 adrenergic receptor (Homo sapiens) (UniProt P07550); test: Adrenergic beta2 receptor (ADRB2) small molecule agonists, cell-based qHTS assay (AID 1963593);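 also: CHO cells stably overexpressing human ADRB2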
In short: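 CHO cells stably over-expressing ADRB2 were plated overnight at 37C, then dosed with compounds plus a stimulation mix containing 100uM IBMX and 25uM Ro-20-1724 for 0.5hr at room temperature. cAMP was measured by HTRF competition, 1hr.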

[19] = p53 small molecule agonists, cell-based qHTS assay: qHTS cell viability counter screen (AID 1963581); also: nearly all actives have a fitted effect of over 45% in size; also: potency is read from the fitted curve at half-maximal effect
In short: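 Cytotoxicity read-out: ATP-based luminescence (CellTiter-Glo, 30 min RT) measured in the same wells as the p53 reporter assay, HCT-116 p53RE-bla cells, 16 h compound exposure at 37 C.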

[20] = cAMP Responsive Elements (CRE) small molecule agonists, cell-based qHTS assay (AID 1963590)
In short: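 Beta-lactamase reporter readout: LiveBLAzer B/G FRET substrate, 2 h at room temperature, added after 3 h compound treatment of CRE-bla HEK 293T cells at 37 C/5% CO2.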
% is scaled to controls: 0 for no effect and ±100 for the full control effect.

Oc1ccc(C2(c3ccc(O)c(C4CCCCC4)c3)CCCCC2)cc1C1CCCCC1
active: Potency [1] 12.2 µM | Potency [7] 20.4 µM | Potency [12] 21.7 µM
inactive: Potency [2] | Potency [3] | Potency [4] | Potency [5] | Potency [6] | Potency [8] | Potency [9] | Potency [10] | Potency [11] | Potency [13] | Potency [14] | Potency [15]

Clc1cc(Cl)c2c(c1)N=C1CCCCCN1C2
inactive: Potency [1] | Potency [2] | Potency [3] | Potency [4] | Potency [5] | Potency [6] | Potency [7] | Potency [8] | Potency [16] | Potency [17] | Potency [9] | Potency [11] | Potency [13] | Potency [18]

CC(=O)[O][Al]
inactive: Potency [1] | Potency [2] | Potency [3] | Potency [4] | Potency [5] | Potency [6] | Potency [7] | Potency [8] | Potency [16] | Potency [9] | Potency [11] | Potency [12] | Potency [13] | Potency [18] | Potency [14] | Potency [15]

CC(C)(C)c1ccc(C(=O)CCCN2CCC(OC(c3ccccc3)c3ccccc3)CC2)cc1
inactive: Potency [2] | Potency [3] | Potency [4] | Potency [5] | Potency [6] | Potency [7] | Potency [8] | Potency [13] | Potency [15]
active: Potency [1] 6.68 µM | Potency [19] 11.2 µM

Oc1ccc2ccccc2c1
inactive: Potency [1] | Potency [2] | Potency [3] | Potency [4] | Potency [5] | Potency [6] | Potency [7] | Potency [8] | Potency [16] | Potency [10] | Potency [11] | Potency [20] | Potency [12] | Potency [13] | Potency [14] | Potency [15]

O=C(/C=C/c1ccccc1)OCCc1ccccc1
inactive: Potency [1] | Potency [2] | Potency [3] | Potency [4] | Potency [5] | Potency [6] | Potency [7] | Potency [19] | Potency [16] | Potency [17] | Potency [9] | Potency [10] | Potency [11] | Potency [20] | Potency [12] | Potency [13] | Potency [14]

CCc1ccc(C)cc1
inactive: Potency [1] | Potency [2] | Potency [3] | Potency [4] | Potency [5] | Potency [6] | Potency [7] | Potency [8] | Potency [16] | Potency [17] | Potency [9] | Potency [10] | Potency [11] | Potency [20] | Potency [12] | Potency [13] | Potency [15]

Clc1ccc(C(Cn2ccnc2)OCc2ccc(Sc3ccccc3)cc2)c(Cl)c1 (stereo not drawn)
inactive: Potency [1] | Potency [2] | Potency [3] | Potency [4] | Potency [5] | Potency [6] | Potency [7] | Potency [19] | Potency [16] | Potency [11] | Potency [13] | Potency [14] | Potency [15]

CCN1/C(=C/C=C/c2sc3ccccc3[n+]2CC)Sc2ccccc21
active: Potency [1] 3.26 µM | Potency [12] 11.6 µM | Potency [13] 5.8 µM | Potency [14] 14.6 µM
inactive: activity change [2] -1.77% [at 11.8 µM, hits give high values] | activation [3] -1.63% [at 15.8 µM] | activation [4] -0.0412% [at 11.8 µM] | activation [5] 15.3% [at 13.5 µM] | activation [6] 2.93% [at 13.6 µM] | activity change, negative = cytotoxicity [7] 8.44% [at 13.5 µM] | activity change, negative = cytotoxicity [8] 1.97% [at 13.5 µM] | activity change, negative = cytotoxicity [19] 1.06% [at 13.5 µM] | activity, negative = inhibition [17] -18.6% [at 12.7 µM] | activity, negative = inhibition [10] -35.2% [at 12.6 µM] | activation [11] -0.119% [at 15.8 µM] | activity change, negative = inhibition [15] -0.0645% [at 18.9 µM]

CC(CN)CCCN (stereo not drawn)
inactive: Potency [1] | Potency [2] | Potency [3] | Potency [4] | Potency [5] | Potency [6] | Potency [7] | Potency [8] | Potency [16] | Potency [17] | Potency [9] | Potency [10] | Potency [11] | Potency [20] | Potency [12] | Potency [13] | Potency [14] | Potency [15]

CC(=O)CC(=O)Nc1ccc(S(=O)(=O)O)cc1
inactive: Potency [1] | Potency [2] | Potency [3] | Potency [4] | Potency [5] | Potency [6] | Potency [7] | Potency [8] | Potency [17] | Potency [9] | Potency [10] | Potency [11] | Potency [20] | Potency [12] | Potency [13] | Potency [18] | Potency [14] | Potency [15]

C=CC(=O)OCCC#N
inactive: Potency [1] | Potency [2] | Potency [3] | Potency [4] | Potency [5] | Potency [6] | Potency [7] | Potency [8] | Potency [16] | Potency [17] | Potency [9] | Potency [10] | Potency [11] | Potency [20] | Potency [12] | Potency [13] | Potency [18] | Potency [14] | Potency [15]

CC(C)CCCCCCN
inactive: Potency [1] | Potency [2] | Potency [3] | Potency [4] | Potency [5] | Potency [6] | Potency [7] | Potency [8] | Potency [16] | Potency [17] | Potency [10] | Potency [11] | Potency [12] | Potency [13] | Potency [14] | Potency [15]

O=C(Nc1ccc(Oc2ccc(Cl)cc2)c(Cl)c1)c1cc(I)cc(I)c1O
active: Potency [1] 26.6 µM | Potency [19] 5 µM
inactive: Potency [2] | Potency [3] | Potency [4] | Potency [5] | Potency [6] | Potency [7] | Potency [8] | Potency [17] | Potency [9] | Potency [10] | Potency [11] | Potency [12] | Potency [13] | Potency [14] | Potency [15]
